The values that follow come from the supplement of paper PMC12669032.

The first experiment deals with Roseburia intestinalis. In words: growth AUC relative to DMSO control (median of replicates) (fraction); higher = more growth (less inhibition), active = hit call of the paper. Conditions: 20 µM; 24 h;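 active = AUC reduced over 20% with Padj below 0.05 in at least 2 of 3 replicates; inactive = otherwise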. In a few lines: (§1)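 Starting at OD600 0.05, gut bacterial monocultures in mGAM were grown anaerobically at 37 °C with 20 µM compound (1% DMSO) under pierced gas-permeable seals. OD600 was read every hour for 24 h, and the lowest OD of each curve was set to 0. Area under the growth curve was normalised to the plate median of solvent-only wells, or to row and column medians on the industrial chemical plate, and the median of three biological replicates grown on separate days is given.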
In the case of `N#Cc1ccc(CC(=NNC(=O)Nc2ccc(OC(F)(F)F)cc2)c2cccc(C(F)(F)F)c2)cc1` (mixture of isomers), the “growth AUC” value is 0.954 (inactive).

On to `COC(=O)C(C)Oc1ccc(Cl)cc1Cl` (stereo not drawn), for which the “growth AUC” value is 0.979 (inactive).

With `CC(C)N(C(=O)C(=O)O)c1ccccc1`, the “growth AUC” value is 1.02 (inactive).

Take `c1ccc(CNc2ncnc3nc[nH]c23)cc1`: the “growth AUC” value was 0.962 (inactive).

Take `C=CCc1ccc(O)c(OC)c1`: the “growth AUC” value was 0.937 (inactive).

As for `CCCCOC(=O)COc1ccc(Cl)cc1Cl`, the “growth AUC” value is 1.04 (inactive).

For `CC(Oc1ccc(Cl)cc1Cl)C(=O)NC(C)(C#N)C(C)C` (stereo not drawn), the “growth AUC” value was 0.968 (inactive).

Turning to `Cc1cccc(C)c1N(CC(=O)O)C(=O)CS(=O)(=O)[O-].[Na+]`, the “growth AUC” value was 0.979 (inactive).

As to `c1ccc2cc3ccccc3cc2c1`, the “growth AUC” value is 0.933 (inactive).

On to `Cn1cc(C(=O)Nc2ccc(F)cc2-c2ccc(Cl)c(Cl)c2)c(C(F)F)n1`, for which the “growth AUC” value is 0.989 (inactive).

As to `O=c1cccc2n1CCn1c-2cccc1=O`, the “growth AUC” value was 0.991 (inactive).

`CCCCCCC(C)OC(=O)COc1nc(F)c(Cl)c(N)c1Cl` (stereo not drawn): the “growth AUC” value was 0.967 (inactive).

On to `Cc1[nH]n(C)c(=O)c1C(=O)c1ccc(C(F)(F)F)cc1S(C)(=O)=O`, for which the “growth AUC” value was 1.01 (inactive).

Regarding `COC(=O)[C@@H](C)Oc1ccc(Oc2ncc(C(F)(F)F)cc2Cl)cc1`, the “growth AUC” value is 1 (inactive).

As to `CC(C)OC(=O)N[C@H](C(=O)N[C@H](C)c1nc2ccc(F)cc2s1)C(C)C`, the “growth AUC” value was 0.975 (inactive).

On to `O.O=C(Nc1ccc([N+](=O)[O-])cc1Cl)c1cc(Cl)ccc1O`, for which the “growth AUC” value was 0.869 (inactive).

With `CC1=C(C(=O)Nc2ccccc2)CCCO1`, the “growth AUC” value was 0.996 (inactive).

In the case of `CCOCCOC(=O)C(C)Oc1ccc(Oc2ncc(C(F)(F)F)cc2Cl)cc1` (stereo not drawn), the “growth AUC” value is 0.953 (inactive).

As for `NS(=O)(=O)[O-].[NH4+]`, the “growth AUC” value is 1.06 (inactive).

Consider `CCOC(=O)CSc1nc(C(C)(C)C)nn1C(=O)N(C)C`, for which the “growth AUC” value was 0.913 (inactive).

Turning to `CCc1cccc(C)c1NC(=O)CS(=O)(=O)[O-].[Na+]`, the “growth AUC” value was 1 (inactive).

Take `ClC(COCC(Cl)C(Cl)(Cl)Cl)C(Cl)(Cl)Cl` (stereo not drawn): the “growth AUC” value was 1.01 (inactive).

With `CCC(C)c1cc([N+](=O)[O-])cc([N+](=O)[O-])c1OC(=O)OC(C)C` (stereo not drawn), the “growth AUC” value is 0.692 (active).

In the case of `CC(C)(CO)C(O)(CCc1ccc(Cl)cc1)Cn1cncn1` (stereo not drawn), the “growth AUC” value is 0.935 (inactive).

In the case of `CC(C)(C)C(=O)C(Oc1ccc(Cl)cc1)n1ccnc1` (stereo not drawn), the “growth AUC” value was 0.9 (inactive).

On to `CC(C)(NC(=O)C(Br)C(C)(C)C)c1ccccc1` (stereo not drawn), for which the “growth AUC” value is 0.964 (inactive).

Turning to `COc1cc(OC)nc(NC(=O)NS(=O)(=O)c2c(Cl)nc3ccccn23)n1`, the “growth AUC” value was 1 (inactive).

Take `CCc1ccc(O)cc1`: the “growth AUC” value was 0.919 (inactive).

Take `CCOc1nc(F)cc2nc(S(=O)(=O)Nc3c(Cl)cccc3C(=O)OC)nn12`: the “growth AUC” value was 1.04 (inactive).

For the compound `CCOCCc1ccc(OCCNc2ncnc(CC)c2Cl)c(C)c1C`, the “growth AUC” value was 0.923 (inactive).

With `CCOC(=O)[C@@H](C)Oc1ccc(Oc2cnc3cc(Cl)ccc3n2)cc1`, the “growth AUC” value is 1.01 (inactive).

Consider `Cc1cccc(C)c1N(C(=O)CCl)C1CCOC1=O` (stereo not drawn), for which the “growth AUC” value was 1.08 (inactive).

With `Cc1[nH]oc(=O)c1N=Nc1ccccc1Cl`, the “growth AUC” value was 0.938 (inactive).

For the compound `CCCOc1nc2ccc(I)cc2c(=O)n1CCC`, the “growth AUC” value was 0.942 (inactive).

As to `CCOCOc1ccc(C(=O)Nc2cccc(Cl)c2Cl)cc1`, the “growth AUC” value is 1 (inactive).

As for `COc1ccc(Oc2ccc(NC(=O)N(C)C)cc2)cc1`, the “growth AUC” value is 0.99 (inactive).

On to `COCCN(C(=O)CO)c1c(C)cccc1C(=O)O`, for which the “growth AUC” value is 1.01 (inactive).

Turning to `C/C=C/C=C/CCCCCCCO`, the “growth AUC” value was 1 (inactive).

Take `CCOC(=O)C(C)Oc1ccc(Oc2nc3ccc(Cl)cc3o2)cc1` (racemic): the “growth AUC” value is 1.02 (inactive).

A further experiment deals with Streptococcus salivarius. The description is as above. Conditions: 20 µM; 24 h. A digest of the protocol: as §1
`N#Cc1ccc(CC(=NNC(=O)Nc2ccc(OC(F)(F)F)cc2)c2cccc(C(F)(F)F)c2)cc1` (mixture of isomers): the “growth AUC” value was 1.02 (inactive).

Take `COC(=O)C(C)Oc1ccc(Cl)cc1Cl` (stereo not drawn): the “growth AUC” value is 0.991 (inactive).

For the compound `CC(C)N(C(=O)C(=O)O)c1ccccc1`, the “growth AUC” value is 1.02 (inactive).

On to `c1ccc(CNc2ncnc3nc[nH]c23)cc1`, for which the “growth AUC” value is 1.04 (inactive).

Regarding `C=CCc1ccc(O)c(OC)c1`, the “growth AUC” value is 0.975 (inactive).

Regarding `CCCCOC(=O)COc1ccc(Cl)cc1Cl`, the “growth AUC” value was 1.01 (inactive).

Consider `CC(Oc1ccc(Cl)cc1Cl)C(=O)NC(C)(C#N)C(C)C` (stereo not drawn), for which the “growth AUC” value is 0.918 (inactive).

Turning to `Cc1cccc(C)c1N(CC(=O)O)C(=O)CS(=O)(=O)[O-].[Na+]`, the “growth AUC” value is 0.972 (inactive).

As for `c1ccc2cc3ccccc3cc2c1`, the “growth AUC” value is 0.919 (inactive).

For the compound `Cn1cc(C(=O)Nc2ccc(F)cc2-c2ccc(Cl)c(Cl)c2)c(C(F)F)n1`, the “growth AUC” value was 0.897 (inactive).

On to `O=c1cccc2n1CCn1c-2cccc1=O`, for which the “growth AUC” value is 1.02 (inactive).

As to `CCCCCCC(C)OC(=O)COc1nc(F)c(Cl)c(N)c1Cl` (stereo not drawn), the “growth AUC” value was 0.966 (inactive).

For `Cc1[nH]n(C)c(=O)c1C(=O)c1ccc(C(F)(F)F)cc1S(C)(=O)=O`, the “growth AUC” value was 1.03 (inactive).

Consider `COC(=O)[C@@H](C)Oc1ccc(Oc2ncc(C(F)(F)F)cc2Cl)cc1`, for which the “growth AUC” value was 0.984 (inactive).

In the case of `CC(C)OC(=O)N[C@H](C(=O)N[C@H](C)c1nc2ccc(F)cc2s1)C(C)C`, the “growth AUC” value is 0.959 (inactive).

As to `O.O=C(Nc1ccc([N+](=O)[O-])cc1Cl)c1cc(Cl)ccc1O`, the “growth AUC” value was 0.085 (active).

Regarding `CC1=C(C(=O)Nc2ccccc2)CCCO1`, the “growth AUC” value is 1.03 (inactive).

As for `CCOCCOC(=O)C(C)Oc1ccc(Oc2ncc(C(F)(F)F)cc2Cl)cc1` (stereo not drawn), the “growth AUC” value is 0.959 (inactive).

Regarding `NS(=O)(=O)[O-].[NH4+]`, the “growth AUC” value was 1.01 (inactive).

Take `CCOC(=O)CSc1nc(C(C)(C)C)nn1C(=O)N(C)C`: the “growth AUC” value is 0.957 (inactive).

Regarding `CCc1cccc(C)c1NC(=O)CS(=O)(=O)[O-].[Na+]`, the “growth AUC” value was 1.01 (inactive).

Regarding `ClC(COCC(Cl)C(Cl)(Cl)Cl)C(Cl)(Cl)Cl` (stereo not drawn), the “growth AUC” value is 1.02 (inactive).

`CCC(C)c1cc([N+](=O)[O-])cc([N+](=O)[O-])c1OC(=O)OC(C)C` (stereo not drawn): the “growth AUC” value is 0.901 (inactive).

`CC(C)(CO)C(O)(CCc1ccc(Cl)cc1)Cn1cncn1` (stereo not drawn): the “growth AUC” value was 0.987 (inactive).

For `CC(C)(C)C(=O)C(Oc1ccc(Cl)cc1)n1ccnc1` (stereo not drawn), the “growth AUC” value was 0.963 (inactive).

Regarding `CC(C)(NC(=O)C(Br)C(C)(C)C)c1ccccc1` (stereo not drawn), the “growth AUC” value is 0.96 (inactive).

`COc1cc(OC)nc(NC(=O)NS(=O)(=O)c2c(Cl)nc3ccccn23)n1`: the “growth AUC” value is 1.05 (inactive).

`CCc1ccc(O)cc1`: the “growth AUC” value is 0.946 (inactive).

As for `CCOc1nc(F)cc2nc(S(=O)(=O)Nc3c(Cl)cccc3C(=O)OC)nn12`, the “growth AUC” value was 1.01 (inactive).

As to `CCOCCc1ccc(OCCNc2ncnc(CC)c2Cl)c(C)c1C`, the “growth AUC” value was 1 (inactive).

Regarding `CCOC(=O)[C@@H](C)Oc1ccc(Oc2cnc3cc(Cl)ccc3n2)cc1`, the “growth AUC” value is 1.04 (inactive).

Take `Cc1cccc(C)c1N(C(=O)CCl)C1CCOC1=O` (stereo not drawn): the “growth AUC” value was 0.86 (inactive).

Consider `Cc1[nH]oc(=O)c1N=Nc1ccccc1Cl`, for which the “growth AUC” value is 0.982 (inactive).

On to `CCCOc1nc2ccc(I)cc2c(=O)n1CCC`, for which the “growth AUC” value was 0.994 (inactive).

For the compound `CCOCOc1ccc(C(=O)Nc2cccc(Cl)c2Cl)cc1`, the “growth AUC” value is 0.989 (inactive).

Take `COc1ccc(Oc2ccc(NC(=O)N(C)C)cc2)cc1`: the “growth AUC” value is 0.988 (inactive).

As to `COCCN(C(=O)CO)c1c(C)cccc1C(=O)O`, the “growth AUC” value is 0.965 (inactive).

Take `C/C=C/C=C/CCCCCCCO`: the “growth AUC” value is 0.994 (inactive).

On to `CCOC(=O)C(C)Oc1ccc(Oc2nc3ccc(Cl)cc3o2)cc1` (racemic), for which the “growth AUC” value is 1.01 (inactive).
